# Screening results deposited in PubChem by The Scripps Research Institute Molecular Screening Center.
# FBW7 activator: FBW7 E3 ligase activators, primary screen, biochemical, AlphaScreen, human | AlphaScreen FBW7–phospho-cyclin E peptide binding, activator screen | F-box/WD repeat-containing protein 7 (Homo sapiens), Q969H0 | 650,000 tested, 0.13% active | normalized activity (activation), % at 26.1 µM | AID 1259310, 2017; in the data active = normalized activity above about 1.9%;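 note: purified mutant Fbw7 with reduced substrate affinity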
# Target sequence (Q969H0 whole entry, looked up): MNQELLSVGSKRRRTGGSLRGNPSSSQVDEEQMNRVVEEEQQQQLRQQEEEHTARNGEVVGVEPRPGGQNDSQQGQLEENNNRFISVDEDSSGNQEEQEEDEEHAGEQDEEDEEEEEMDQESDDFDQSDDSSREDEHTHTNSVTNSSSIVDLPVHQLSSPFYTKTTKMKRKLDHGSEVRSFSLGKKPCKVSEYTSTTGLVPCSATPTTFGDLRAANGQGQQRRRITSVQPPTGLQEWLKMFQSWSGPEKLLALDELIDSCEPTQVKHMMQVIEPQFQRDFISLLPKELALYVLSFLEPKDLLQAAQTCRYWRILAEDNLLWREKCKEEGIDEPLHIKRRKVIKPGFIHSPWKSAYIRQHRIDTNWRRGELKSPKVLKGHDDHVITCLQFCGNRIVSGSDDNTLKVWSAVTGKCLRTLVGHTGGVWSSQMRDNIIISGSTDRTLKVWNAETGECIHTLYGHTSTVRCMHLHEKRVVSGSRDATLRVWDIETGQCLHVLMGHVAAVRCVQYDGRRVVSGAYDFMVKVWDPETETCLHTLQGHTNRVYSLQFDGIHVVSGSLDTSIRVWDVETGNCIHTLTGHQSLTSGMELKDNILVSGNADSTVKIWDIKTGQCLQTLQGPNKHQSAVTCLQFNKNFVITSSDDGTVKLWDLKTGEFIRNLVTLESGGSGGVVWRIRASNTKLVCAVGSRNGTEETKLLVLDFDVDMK
# MITF primary: MITF inhibitors, primary screen, biochemical, AlphaScreen, human. AID 1259374, 2018. 650,000 tested, 0.91% active. inhibition, % at 2.6 µM. AlphaScreen MITF homodimerization, bead proximity signal; in the data active = inhibition above about 50%;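 note: 0% = vehicle wells with protein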
# TEAD-YAP block: TEAD-YAP interaction inhibition, primary screen, TEAD-YAP interaction inhibitor project, luminescence, HEK-TIYL cells; TEAD-Gal4/YAP UAS-luciferase luminescence; inhibition, % at 9.12 µM; 640,000 tested, 1.4% active; in the data active = inhibition above about 32%;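 note: 0% = median of test compound wells and 100% = reference inhibitor wells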
# GPR151 ag: activators of human GPR151, primary screen, cell-based, PathHunter beta-arrestin, luminescence. PathHunter beta-arrestin GPR151 cells. activation, % at 11.2 µM. 650,000 tested, 1% active. AID 1508602, 2020; in the data active = activation above about 4.9%;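 note: 0% = median of compound wells and 100% = cells with positive control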
# * hit, by the source's call; ! = not confirmed by another sample. Compounds with a hit are over-represented: about 3.5% of the library has one in this group of screens.
SMILES,FBW7 activator,MITF primary,TEAD-YAP block,GPR151 ag
O=C(COc1ccc(Cl)cc1)N(Cc1cccs1)C1CCS(=O)(=O)C1 (stereo unspecified),0,-4,-1,0
c1ccc(Nc2nc3nonc3nc2Nc2ccccc2)cc1,0,14,36*,0
COc1cc(/C=C2/SC(=Nc3ccccc3)N(c3ccccc3)C2=O)cc(OC)c1,0,4,8,0
Fc1ccccc1N1CCN(Cc2cccnc2)CC1,0,46,7,0
CCCNC(=O)C1CCN(S(=O)(=O)c2cc(Cl)ccc2Cl)CC1,0,5,-9,1
CCn1c(C)cc(/C=C2/NC(=O)N(c3ccccc3)C2=O)c1C,0,2,33*,-1
CCCNc1nc(Nc2ccc3ncccc3c2)ncc1C,0,3,-7,-1
COc1ccc(C2CC(c3c(O)cc(C)oc3=O)=NCCS2)c(OC)c1 (stereo unspecified),0,-2,42*,0
C=CCN=C1NN=C(c2ccc3c(c2)OCCO3)CS1,0,7,51*,0
O=C(NCCN1CCNCC1)c1c(O)c2c([nH]c1=O)CCCC2,0,3,7,2
O=C1OC(c2ccc(Cl)c([N+](=O)[O-])c2)=N/C1=C\c1cccc(F)c1,2.0*,-19,4,1
COc1ccc(C(NC(C)=O)c2ccc3cccnc3c2O)cc1OC (stereo unspecified),-1,66*,83*,0
CC1(C)C(=O)C2(CCCCC2)C(=O)OC1c1ccccc1F (stereo unspecified),0,10,0,0
Cn1cccc1CC(=O)N/N=C\C=C\c1ccccc1,0,6,-4,1
O=C(CCl)NCc1c(Cl)cccc1-n1cccc1,0,4,35*,-1
CC(=O)NC1=NN(C(C)=O)C(C)(c2cccs2)S1 (stereo unspecified),0,1,60*,-1
CCCCN(C)C1CCN(C(=S)Nc2ccc(OC)cc2)CC1,0,-2,3,0
Cc1cccc(NC(=O)c2ccc(CN3CCc4ccccc4C3)cc2)c1,0,-3,36*,0
O=C(c1cc(F)c(F)cc1F)N1CCN2C(=O)[C@@H]3CCCN3C(=O)[C@H]2C1,0,-2,-6,0
Cc1ccc(O)c(N=Nc2ncn[nH]2)c1,-2,47,80*,3
Nc1nc2ccccc2n1C(=O)c1ccccc1,0,2,52*,-8
C=CCN1CCN(c2c(Cl)cccc2NC(=O)c2ccc(Br)o2)CC1C (stereo unspecified),0,10,-4,0
Nc1ccc2nc(SCC(=O)Nc3ccccc3)sc2c1,0,4,-38,2
COc1nn(C)cc1C(=O)N1CCC(C(=O)NCCC(C)C)CC1,0,6,6,0
O=C(Cn1c(=O)oc2ccccc21)NCc1ccc(F)cc1,0,15,-4,1
SMILES,FBW7 activator,MITF primary,TEAD-YAP block,GPR151 ag
COC(=O)c1ccc(C(=O)OC)c(NC(=O)c2ccc(Br)o2)c1,0,-9,-4,1
Cc1cc(C)cc(NC(=S)NC2CC(C)(C)NC(C)(C)C2)c1,0,-10,-11,0
COC(CN(C)c1ccc(Br)cn1)OC,1,13,8,1
CCN(CC)C1=CC(=[N+]2CCCC2)CC(C)(C)C1,0,10,60*,1
COc1cccc(Cn2c(=O)n(CCCCC(=O)NCc3ccco3)c(=O)c3ccccc32)c1,0,3,48*,-1
COc1ccc(-c2nc(CSCC(=O)O)c(C)o2)cc1,0,5,82*,-1
CC1CCN(C(c2ccncc2)c2ccc3cccnc3c2O)CC1 (stereo unspecified),0,89*,20,-3
Cc1ccccc1-n1c(O)c(/C=C2\C=CC=N2)c(=O)[nH]c1=O,0,9,57*,-2
Oc1ccc(CCNc2ncnc3nc(N4CCN(c5ccccn5)CC4)[nH]c23)cc1,0,10,39*,0
CS(=O)(=O)Nc1ccc(-c2nnc(SCC(=O)Nc3ccccc3F)o2)cc1,0,6,37*,0
O=C(Cc1csc(N2CCOCC2)n1)NNC(=S)Nc1ccc(Cl)cc1Cl,0,17,-3,-1
CC(C)CCOc1ccccc1C(=O)NCCC(=O)O,1,4,17,-1
